# PubChem BioAssay (NCATS)
# Inconclusive results are not listed. Where a call stands in place of a potency, no number is given. A number with no mark means an inactive call. The source made the active and inactive calls. Calls come from the whole dose curve; as a rule, active = well fitted cell-killing curve with a large enough effect; inconclusive = small, poorly fitted or top-dose-only effect; inactive = no such curve, though single readings can be large or run the other way.
# Assay: qHTS of pediatric cancer cell lines to identify multiple opportunities for drug repurposing: Primary screen for SJ-GBM2 cells (AID 1347091)
# Details: SJ-GBM2 viability, CellTiter-Glo luminescence, 48 h; series mostly up to 46 µM
# Description: Drug repurposing or repositioning has been offered as a strategy for drug development in oncology programs. This approach has special potential for childhood cancers and other rare or orphan diseases, where the expected return on new drug development has been a disincentive to pharmaceuticals.
# In this project we exploit the poly-pharmacology of drugs to discover new indications via phenotypic screening of a panel of 19 well-characterized cell lines derived from solid tumors seen in children and adolescents. The goal is to identify approved drugs with previously unrecognized anticancer properties that has the potential to reveal new mechanisms and biological processes involved in carcinogenesis or drug resistance. We employed a titration-based paradigm (quantitative high-throughput screening or qHTS), where all compounds were tested at multiple concentrations for their effect on cell viability. Concentration-response curves (CRCs) were derived directly from the primary screen, and both potency and efficacy values were used to identify compounds with robust bioactivity profiles. We screened the NIH Chemical Genomics Center (NCGC) Pharmaceutical Collection (NPC) and Mechanism Interrogation Plate (MIPE) small molecule collections of approved and investigational compounds against these cell lines; and measured metabolically active cells after 48 hours of compound treatment as a proxy for cell viability.
# Assay Submitter: Nathalia J. Martinez, National Center for Advancing Translational Sciences, National Institutes of Health, Rockville, MD, USA; email: natalia.martinez@nih.gov
# [1] Shen, M et al. Quantitative high-throughput phenotypic screening of pediatric cancer cell lines identifies multiple opportunities for drug repurposing. Oncotarget 2017 Dec 19;9(4):4758-4772. PMID 29435139.
# The cells were obtained from University of North Carolina (UNC), Pediatric Preclinical Testing Program (PPT), and Coriell Institute (CI).
# qHTS cell viability assay:
# Cells were assayed in growth media at a density of 500-1,000 cells/well. Five microliters of cells were dispensed into 1,536-well, white, solid-bottom, TC-treated plates (Greiner Bio One) using a multidrop dispenser and incubated at 37 degrees C, 5% CO2, under a humidified atmosphere for 5 hours. Twenty-three nanoliters of compounds and controls (neutral control DMSO or positive control bortezomib at final concentration of 2.3 µM) were subsequently transferred by Kalypsys pintool. For primary screens, the MIPE collection was tested at 11-point dilutions (final concentrations range from 0.78 nM to 46 µM) and the NPC collection at 8-point dilutions (final concentrations range from 0.59 nM to 46 µM). Compounds tested in follow-up screens were assayed at 11-point dilutions. Cells were incubated for 48 hours, followed by addition of 3 uL of CellTiter-Glo (Promega). After a 15 min incubation at room temperature, samples were analyzed for luminescence intensity using a ViewLux High-throughput CCD imager equipped with clear filters.
# Potency is the fitted concentration of half-maximal effect.
SMILES,Potency,"activity change, negative = cytotoxic"
O=c1cc(-c2ccccc2)oc2ccccc12,inactive,–
Cc1c(N)c(=O)n(-c2ccccc2)n1C,inactive,–
O=C1CN(/N=C/c2ccc([N+](=O)[O-])o2)C(=O)N1,inactive,–
O=C(/C=C/c1ccccc1)NCCO,inactive,–
Nc1ccc(O)c([N+](=O)[O-])c1,inactive,–
COC(=O)Nc1nc2ccc(C(=O)C3CC3)cc2[nH]1,841 nM (active),–
Cc1ccc(O)c(-n2nc3ccccc3n2)c1,inactive,–
CCCCCCCCCCCCCCCCCC(=O)O,inactive,–
Clc1ccccc1-c1nc(-c2ccncc2)no1,inactive,–
CN1CCN(c2cc3c(nn2)Oc2ccccc2N3C)CC1,inactive,–
O=C(CCN1CCN(CCO)CC1)N1c2ccccc2Sc2ccc(C(F)(F)F)cc21,inactive,–
O=C(O)Cc1ccc(-c2ccccc2)cc1,inactive,–
CN(C)[C@@H]1C(=O)C(C(=O)NCN2CCCC2)=C(O)[C@@]2(O)C(=O)C3=C(O)c4c(O)cccc4[C@@](C)(O)C3C[C@@H]12 (stereo not given in full),inactive,–
Nc1nc2ccc([N+](=O)[O-])cc2s1,inactive,–
Cc1ccc(C(=O)c2ccc(CC(=O)O)n2C)cc1,inactive,–
O=Cc1ccc(O)c(O)c1O,inactive,–
Cc1[nH]cnc1CN1CCc2c(c3ccccc3n2C)C1=O,inactive,–
Cc1ccc2c(n1)Oc1ccc(C(C)C(=O)OCC(=O)N(C)C)cc1C2 (stereo not given),inactive,–
CC(C)OC(=O)c1cc(C(=O)OC(C)C)cc([N+](=O)[O-])c1,inactive,–
NC(=O)C(c1ccccc1)(c1ccccc1)[C@@H]1CCN(CCc2ccc3c(c2)CCO3)C1,inactive,–

SMILES,Potency,"activity change, negative = cytotoxic"
CN(C)CCn1nnnc1SCC1=C(C(=O)O)N2C(=O)[C@@H](NC(=O)Cc3csc(N)n3)[C@H]2SC1,inactive,–
CCCCCCCCCCCCOCCO,inactive,–
Oc1c(Br)cc(Br)c2cccnc12,11900 nM (active),–
CCOC(=O)c1ccccc1O,inactive,–
COc1cc2c3cc1Oc1cc(ccc1O)C[C@@H]1c4c(cc(OC)c(O)c4Oc4ccc(cc4)C[C@@H]3N(C)CC2)CC[N+]1(C)C,inactive,–
CNC(=O)c1c(I)c(NC(=O)CCCCC(=O)Nc2c(I)c(C(=O)O)c(I)c(C(=O)NC)c2I)c(I)c(C(=O)O)c1I,inactive,–
Cc1c(Nc2ncccc2C(=O)O)cccc1C(F)(F)F,inactive,–
CC(C)(C)c1nnc(NS(=O)(=O)c2ccc(N)cc2)s1,inactive,–
Nc1c(CC(=O)O)cccc1C(=O)c1ccc(Br)cc1,inactive,–
COc1ccnc2c1CCCCC2S(=O)c1nc2ccccc2[nH]1 (stereo not given),inactive,–
Nc1cc(-c2ccncc2)c[nH]c1=O,inactive,–
CCCOC(=O)c1ccc(O)cc1,inactive,–
CCCC(=O)OC[C@@H](OC(=O)CCC)[C@@H](OC(=O)CCC)[C@H](Cn1c2nc(=O)[nH]c(=O)c-2nc2cc(C)c(C)cc21)OC(=O)CCC,inactive,–
COc1cccc2c1C(=O)c1c(O)c3c(c(O)c1C2=O)C[C@@](O)(C(=O)CO)C[C@@H]3O[C@H]1C[C@H](N)[C@H](O[C@@H]2CCCCO2)[C@H](C)O1,1330 nM (active),–
CC(C(=O)O)c1ccc(C(=O)c2cccs2)cc1 (stereo not given),inactive,–
COc1ccc(-c2cc(=S)ss2)cc1,inactive,–
O=C(OCc1ccccc1)c1ccccc1,inactive,–
O=C(O)Cc1cccc(-c2cc(CCCCCCc3ccc(O[C@H]4O[C@H](CO)[C@@H](O)[C@H](O)[C@@H]4O)c(-c4cccc(CC(=O)O)c4)c3)ccc2O[C@H]2O[C@H](CO)[C@@H](O)[C@H](O)[C@@H]2O)c1,–,18.6% [at 0.597 µM]
c1ccc2sc(SN3CCOCC3)nc2c1,inactive,–
Nc1ccc(C(=O)O)c(O)c1,inactive,–
